Cycloheximide cs: Cycloheximide Counterscreen for Small Molecule Inhibitors of Shiga Toxin; cell reporter, cycloheximide protein synthesis inhibition counterscreen; max response, %; actives 12% (n = 300,000); AID 2314, 2010; in the data active = max response mostly above about 13%, no sharp cut-off; inactive = mostly below about 14%; note: read at 38.3 µM for the half of the compounds with a filed dose; 0% is about no effect
Pf growth 48h: Primary qHTS for delayed death inhibitors of the malarial parasite plastid, 48 hour incubation. P. falciparum luciferase growth in erythrocytes, 48 h. Potency, µM (titrated, usually from 28.7 µM), inactives show at the highest dose activity change, negative = inhibition, hits mostly inhibitors. actives 5.9% (n = 310,000); note: potency is the fitted concentration of half-maximal effect; % is set by controls: 0 for no effect and ±100 for the full control effect
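Here the parasites carry a stable luciferase gene and grow inside erythrocytes in Albumax-based RPMI medium with compound for one erythrocytic cycle. Activity is scored as loss of luminescent signal.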
Pf growth 96h: Primary qHTS for delayed death inhibitors of the malarial parasite plastid, 96 hour incubation. P. falciparum luciferase reporter growth, 96 h. Potency, µM (highest dose often 28.7 µM), for the others: at the highest dose activity change, negative = inhibition, usual class: inhibitors. actives 6.9% (n = 320,000); note: potency is the fitted concentration of half-maximal effect; % is set by controls: 0 for no effect and ±100 for the full control effect
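Two-generation exposure (96 h) targets delayed-death phenotype. Reporter parasites carrying integrated firefly luciferase, in red cells at 2% hematocrit and 0.05% parasitemia final, kept at 37 C, 5% CO2; luminescence loss indicates inhibition.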
HCMV inh: qHTS Assay for inhibitors of the human cytomegalovirus (HCMV). activity change, negative = inhibition, % at 57.5 µM. HFF cells, HCMV-luciferase reporter, 72 h; active compounds read low. actives 4.5% (n = 410,000); in the data active = activity change below about -60%; inconclusive = no clear call, values can overlap the other calls; inactive = above about -39%; note: % is set by controls: 0 for no effect and ±100 for the full control effect
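Compounds were evaluated in HFFs infected with an HCMV luciferase reporter virus (MOI 1 PFU/cell). Luciferase in lysates collected 72 h post infection served as the replication measure.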
Shiga inhibitor: A qHTS for Small Molecule Inhibitors of Shiga Toxin; Vero cells, Shiga toxin protein synthesis inhibition reporter; inhibition, % at 38.7 µM; AID 2315, 2010; actives 9.2% (n = 290,000); in the data active = inhibition mostly above about 28%, no sharp cut-off; inactive = mostly below about 43%; note: 0% is about no effect
Active calls of the source: *. Compounds with a hit are over-represented: about 20% of the library has one in this group of screens. Unless noted, calls come from the whole dose curve; as a rule, active = well fitted inhibition curve with a large enough effect; inconclusive = small, poorly fitted or top-dose-only effect, or another doubt; inactive = no such curve, though single readings can be large or run the other way.

Screening CC(=O)c1cccc(NS(=O)(=O)c2ccc(N/C=C/C(=O)c3ccc(F)cc3)cc2)c1 returned Cycloheximide cs 46*, Pf growth 48h inconclusive, Pf growth 96h inconclusive, HCMV inh inconclusive and Shiga inhibitor 110*.
COC(=O)C1=C(O)/C(=C\c2cc(C)n(-c3ccccc3F)c2C)N=C1C was read as Cycloheximide cs 34*, Pf growth 48h inconclusive, Pf growth 96h -40%, HCMV inh -9 and Shiga inhibitor 82*.
O=C1NC[C@@H](CCCCN2C[C@H](Cc3ccc(O)cc3)N(CCC3CCCCC3)C(=O)C2=O)N(CCc2ccc(O)cc2)C1=O was read as HCMV inh -14.
`CCCNC(=O)c1cc(Cl)c(NC(=O)C2=CSCCO2)cc1OC` gave Cycloheximide cs 20, Pf growth 48h 11%, Pf growth 96h 3%, HCMV inh 27 and Shiga inhibitor 19*.
Screening Brc1ccccc1-n1ncc2c1ncn1nc(Cc3ccccc3)nc21 returned HCMV inh 49.
For Cc1ccc(-c2csc(NC(=O)c3ccc(Br)cc3)c2C(=O)O)cc1 the results were Cycloheximide cs 13, Pf growth 96h 4%, HCMV inh -95* and Shiga inhibitor 15.
CCCCCn1cnc2sc(-c3ccccc3)cc2c1=O was read as Cycloheximide cs 47*, Pf growth 48h 188%, Pf growth 96h 99%, HCMV inh 56 and Shiga inhibitor 61*.
For CCO[C@H]1OC(C(=O)N2CCN(C)CC2)=C[C@@H](C2CC2)[C@@H]1CCCO the results were Cycloheximide cs -2, Pf growth 48h -4%, Pf growth 96h -2%, HCMV inh -3 and Shiga inhibitor -8.
Cc1nc(NC(=O)c2ccc(OCC(C)C)cc2)sc1Cc1ccc2c(c1)OCO2 was read as Cycloheximide cs 19*, Pf growth 48h inconclusive, Pf growth 96h inconclusive, HCMV inh inconclusive and Shiga inhibitor 30*.
Cc1cc(C)nc(SCc2nc3ncccn3c2Br)n1 was read as Cycloheximide cs -6, Pf growth 48h 8.3µM*, Pf growth 96h 4.1µM*, HCMV inh 33 and Shiga inhibitor 6.
For CCOC(=O)CNC(=O)CSc1nnc(NC(=O)c2ccc3c(c2)OCO3)s1 the results were Cycloheximide cs 12*, Pf growth 48h inconclusive, Pf growth 96h 104%, HCMV inh 71 and Shiga inhibitor 22*.
For CCn1c(=O)c2c(nc3n2CC(C)CN3CCc2ccccc2)n(C)c1=O (configuration not stated) the results were Cycloheximide cs -4, Pf growth 48h 12µM*, Pf growth 96h 8.3µM*, HCMV inh -9 and Shiga inhibitor -12.
`CCCN(CCC)C(=O)Cn1c(=O)n(-c2cccc(C)c2)c(=O)c2c1c1cc(OC)ccc1n2C` gave HCMV inh -29.
Screening COc1ccc(S(=O)(=O)N(CC(=O)NCC2CCCO2)c2ccc(F)cc2)cc1OC (configuration not stated) returned Cycloheximide cs 1, Pf growth 48h inconclusive, Pf growth 96h inconclusive, HCMV inh -36 and Shiga inhibitor -7.
Screening CN(C)c1ccc(S(=O)(=O)N2CCCCC2)cc1NC(=O)C1=NN(c2ccccc2)C(=O)CC1 returned Cycloheximide cs -1, Pf growth 48h -19%, Pf growth 96h 5.9µM*, HCMV inh 0 and Shiga inhibitor -12.
`CCC(C)[C@H](NC(=O)C1(c2ccccc2)CCN(C(=O)OC(C)(C)C)CC1)C(=O)N[C@@H](C(=O)O)c1ccccc1` (some centres not stated) gave Cycloheximide cs -4, Pf growth 48h 13µM*, Pf growth 96h 13µM*, HCMV inh 4 and Shiga inhibitor -3.
Screening COc1cc(CC(=O)NC(c2ccccc2)c2ccccc2)cc(OC)c1OC returned Cycloheximide cs 0, Pf growth 48h inconclusive, Pf growth 96h inconclusive, HCMV inh 21 and Shiga inhibitor -14.
Screening O=c1c2ccccc2nc2n1C(CSc1ccccc1)CS2 (configuration not stated) returned Cycloheximide cs 5, Pf growth 48h -8%, Pf growth 96h -4%, HCMV inh -31 and Shiga inhibitor 16.
`O=C(c1cccn1-c1nnc(N2CCCC2)s1)N1CCN(c2ccc(F)cc2)CC1` gave HCMV inh 0.
`CNCCCOc1cccc(Oc2ccccc2)c1` gave Cycloheximide cs 34*, Pf growth 48h inconclusive, Pf growth 96h 19%, HCMV inh inconclusive and Shiga inhibitor 100*.

High-throughput results (PubChem BioAssay)
